Assay results from PubChem BioAssay (EPA / NIEHS).
Activity calls are given as the source filed them. How the source made its calls: active means hit-call score of the fitted dose curve at least 0.9, where 1 is the maximum; inactive means score below 0.9.

test: ATG_ERE_CIS: Attagene CIS-FACTORIAL HepG2 Assay for Estrogen Response Element (ERE) (AID 2282940); details: HepG2 ERE cis-reporter, Attagene RNA transcript; actives raise or lower the signal
Protocol: ATG_CIS is a cell-based, multiplexed-readout assay that uses HepG2, a human liver cell line, with measurements taken at 24 hours after chemical dosing in a 24-well plate.ATG_ERE_CIS is one of 52 assay component(s) measured or calculated from the ATG_CIS assay. It is designed to make measurements of mRNA induction, a form of inducible reporter, as detected with fluorescence intensity signals by Reverse transcription polymerase chain reaction (RT-PCR) and Capillary electrophoresis technology.Data from the assay component ATG_ERE_CIS was analyzed into 1 assay endpoint. This assay endpoint, ATG_ERE_CIS, was analyzed with bidirectional fitting relative to DMSO as the negative control and baseline of activity. Using a type of inducible reporter, measures of mRNA for gain or loss-of-signal activity can be used to understand the reporter gene at the transcription factor-level as they relate to the gene ESR1. Furthermore, this assay endpoint can be referred to as a primary readout, because this assay has produced multiple assay endpoints where this one serves a reporter gene function. To generalize the intended target to other relatable targets, this assay endpoint is annotated to the nuclear receptor intended target family, where the subfamily is steroidal.
Human liver HepG2 cells are transiently transfected with multiple reporter transcription units (MRTUs) in 6-well plates using FuGene 6 reagent (Roche; 3 ml FuGene/1 mg DNA). The MRTU constructs are regulated by a cis-regulating element (promoter). […] A major difference between the CIS and TRANS system is that in CIS activities of endogenous TFs are measured, whereas the TRANS assay evaluates changes in activities of exogenous, chimeric NR-Gal4 proteins. […] At the end of 24 hour incubation, total RNA was isolated using TriZol reagent (Invitrogen). The isolated RNA is then reverse-transcribed using oligo(dT) primer and Mo-MLV reverse transcriptase (Invitrogen) with DNAse I (Ambion) treatment for 30 min. The one-tenth of the produced cDNA was amplified by PCR using Taq DNA polymerase (Invitrogen) and two reporter sequence-specific primers. The PCR products were fluorescently labeled by primer extension with 6-arboxyfluorescein (6-FAM) 5'-labeled reporter sequence-specific primer (2 min at 95 C, 20 s at 68 C and 10 min at 72 C) and these products were digested with 5U of HpaI (New England Biolabs) for 2h at 37 C. The fragments were purified using Qiaquick PCR columns (Qiagen), analyzed on an ABI 3130xL genetic analyzer (Applied Biosystems) with peak positions identified by using a set of X-rhodamine (ROX)-labeled MapMarker1000 molecular weight standards (BioVentures). The raw capillary electrophoresis data was processed using Attagraph software (Attagene).

SMILES | outcome | AC50
CSc1ccc(Oc2ccc(S(N)(=O)=O)cc2CN(C)C)cc1C | inactive | –
CC1(C)C(=O)NC(=O)N1CO | – | 158 µM (active)
NC(=Nc1ccccc1)Nc1ccccc1 | inactive | –
O=C1CCCCC1 | inactive | –
CCC(C)N(C)C(=O)c1cc2ccccc2c(-c2ccccc2Cl)n1 (stereo not given) | inactive | –
CC(C)OC(=O)C(C)(C)Oc1ccc(C(=O)c2ccc(Cl)cc2)cc1 | – | 27.7 µM (active)
COc1ccc(OC(F)(F)F)cc1CN[C@H]1CCCN[C@H]1c1ccccc1 | inactive | –
COC(=O)CCC(=O)OC | inactive | –
Oc1ccc(O)cc1 | – | 35.6 µM (active)
Nc1nc(=S)c2[nH]cnc2[nH]1 | – | 98.1 µM (active)
O=[Si]=O | inactive | –
O=Cc1ccccc1C=O | inactive | –
OCC(CO)n1cnc(-c2ccc(F)cc2)c1-c1ccnc(Oc2ccccc2)n1 | inactive | –
CCCCCCCCCCCCCCCCO | inactive | –
O=C(O)CN(CC(=O)O)CC(=O)O | inactive | –
CCCCc1nc2cccnc2n1Cc1ccc(-c2ccccc2-c2nnn[nH]2)cc1 | inactive | –
c1ccc2occc2c1 | inactive | –
CS(=O)(=O)c1ccc([C@@H](C[C@H]2CCC(=O)C2)C(=O)Nc2cnccn2)cc1Cl | – | 45.5 µM (active)

SMILES | outcome | AC50
CCCCCCCCCCCCCCOS(=O)(=O)O | inactive | –
COc1ccc(C(=O)Nc2nc3ccccc3c(NCc3ccccc3)c2C#N)cc1 | – | 1.46 µM (active)
CN(C)C(=O)NC1(c2ccccc2)CCN(CCC[C@]2(c3ccc(Cl)c(Cl)c3)CCCN(C(=O)c3ccccc3)C2)CC1 | inactive | –
CCc1nc(N)nc(N)c1-c1ccc(Cl)cc1 | inactive | –
Cc1ccc(-c2cc(C(F)(F)F)nn2-c2ccc(S(N)(=O)=O)cc2)cc1 | inactive | –
O=C(N[C@@H](c1ccccc1)[C@@H]1CCCCN1)c1cccc(C(F)(F)F)c1Cl | inactive | –
Cc1c(C)c2c(c(C)c1O)CCC(C)(COc1ccc(CC3SC(=O)NC3=O)cc1)O2 (stereo not given) | – | 0.221 µM (active)
Cc1ccc(C(C)(C)C)c(O)c1 | – | 25.1 µM (active)
CN(C)CCCN(C)CCCN(C)C | inactive | –
CC1=C(C)S(=O)(=O)CCS1(=O)=O | inactive | –
CC(C)c1cccc(C(C)C)c1 | inactive | –
CCCCCCC(CCCCCCCCCCC(=O)OCC(COC(C)=O)OC(C)=O)OC(C)=O (stereo not given) | inactive | –
O=C(O)c1[nH]n(-c2ccc(S(=O)(=O)O)cc2)c(=O)c1N=Nc1ccc(S(=O)(=O)O)cc1 | inactive | –
NC1CCCCC1 | inactive | –
CCCCCCCCCC[N+](C)(C)[O-] | inactive | –
CCCCCCCC(=O)OC | inactive | –
O=C(NS(=O)(=O)/C=C/c1cccs1)c1ccc(F)cc1Br | inactive | –
